Sampled rows, rich in hits. Any-hit rate of the full collection: about 4.7%.
VHR inh abs: blocks human VHR1 dual specificity phosphatase. inhibition, % at 13.3 µM. hit rate 0.52% among 290,000. P51452. recombinant VHR phosphatase, pNPP absorbance; in the data active = inhibition above about 50%
Target sequence (P51452 whole entry, looked up): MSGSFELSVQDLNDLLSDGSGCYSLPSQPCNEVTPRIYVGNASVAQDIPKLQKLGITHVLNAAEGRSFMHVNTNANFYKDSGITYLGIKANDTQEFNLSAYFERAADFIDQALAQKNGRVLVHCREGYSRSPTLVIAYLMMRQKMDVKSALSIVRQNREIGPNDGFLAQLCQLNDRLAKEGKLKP
SARS 3CLpro inh: SARS-CoV 3CLpro protease inhibition | recombinant SARS-CoV 3CLpro, quenched FRET peptide cleavage | inhibition, % at 6 µM | hit rate 0.14% among 290,000; in the data active = inhibition above about 12%
CCHF vOTU inh: blocks the CCHF virus ovarian tumor domain protease. inhibition, % at 11.5 µM. CCHFV vOTU protease, Pep-AMC fluorescence. hit rate 0.55% among 370,000. AID 651958; note: 0% = vehicle wells with enzyme and 100% = no enzyme wells
GDH-TPI counter-1: inhibits GDH-TPI coupling enzymes, artifact for Mtb FBA screen; GDH-TPI coupled enzyme counterscreen, NADH absorbance; inhibition, % at 4.8 µM; hit rate 1.2% among 360,000; AID 588335;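 note: 0% = DMSO wells and 100% = wells lacking the enzyme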
FBA Mtb inh: inhibits M. tuberculosis FBA enzyme | P9WQA3 | purified M. tuberculosis FBA, fluorescence read-out | inhibition, % at 1 µM | hit rate 2.3% among 360,000; in the data active = inhibition above about 27%;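 note: 0% = vehicle and 100% = reference inhibitor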
Target sequence (P9WQA3 whole entry, looked up): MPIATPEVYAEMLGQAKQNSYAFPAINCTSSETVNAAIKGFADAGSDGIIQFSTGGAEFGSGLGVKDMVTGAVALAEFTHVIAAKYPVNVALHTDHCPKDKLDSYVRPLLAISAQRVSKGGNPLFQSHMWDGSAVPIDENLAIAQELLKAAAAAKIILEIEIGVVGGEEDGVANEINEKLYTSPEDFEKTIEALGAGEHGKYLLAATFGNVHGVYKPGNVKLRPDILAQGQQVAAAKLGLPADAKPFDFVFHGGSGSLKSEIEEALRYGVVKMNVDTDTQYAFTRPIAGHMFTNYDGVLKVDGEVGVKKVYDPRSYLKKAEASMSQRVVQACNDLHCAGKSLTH
RecA intein inh: Mtb RecA intein splicing inhibition; P9WHJ3; cell-free RecA intein splicing, fluorescence; inhibition, % (concentration not given with the values); hit rate 0.75% among 290,000; AID 2221; in the data active = inhibition above about 30%;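 note: 0% = vehicle wells and 100% = reference inhibitor control wells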
Mtb FBA inh conf: confirmation of M. tuberculosis fructose-bisphosphate aldolase inhibitors | purified M. tuberculosis FBA, fluorescence read-out | hit rate 78% among 5,600 | AID 651616 | inhibition, % at 1 µM | shares compounds with FBA Mtb inh; in the data active = inhibition above about 27%;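 note: 0% = vehicle wells and 100% = reference inhibitor wells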
GDH-TPI counter-2: inhibits GDH-TPI coupling enzymes, flagging Mtb FBA hits; hit rate 81% among 5,600; shares compounds with FBA Mtb inh; GDH-TPI coupled enzyme counterscreen, fluorescence; inhibition, % at 1 µM; AID 652141; in the data active = inhibition above about 10%
* marks the source's active call; other numbers are inactive results. Cut-off read from the data, not from the text of the source, unless noted: active = inhibition above about 30%; inactive = the rest.

What do the screens show for `CCOC(=O)c1c(N)n(CC(C)NC(=O)C2CC2)c2nc3ccccc3nc12` (configuration not stated)?
VHR inh abs: 34; SARS 3CLpro inh: 4

How did COc1ccc(-c2c(Cc3ccccc3)nc(NC(=O)c3ccccc3)n2C)cc1 do in these assays?
CCHF vOTU inh: 0

How did Cc1cccc(N(CC(=O)NCc2ccco2)S(=O)(=O)c2ccccc2)c1 do in these assays?
CCHF vOTU inh: 2; GDH-TPI counter-1: -1; FBA Mtb inh: -3

What do the screens show for `Cc1ccc(-c2cc(C(=O)NCCCN3CCCC3)c3ccccc3n2)cc1C`?
VHR inh abs: -20; SARS 3CLpro inh: -5; CCHF vOTU inh: -55; GDH-TPI counter-1: 10; FBA Mtb inh: 35*; RecA intein inh: -4; Mtb FBA inh conf: 95*; GDH-TPI counter-2: 57*

What do the screens show for `Cc1ccc(S(=O)(=O)Nc2ccc3c4c(cccc24)CC3)c(C)c1`?
SARS 3CLpro inh: 9; CCHF vOTU inh: -2; GDH-TPI counter-1: -7; FBA Mtb inh: -1; RecA intein inh: -1

Results for CC[C@H](NC(=O)[C@@H](Cc1ccccc1)NC(=O)[C@H]1O[C@@H](n2cnc3c(=O)[nH]c(N)nc32)[C@H](O)[C@@H]1O)c1ccccc1 ?
CCHF vOTU inh: 13

Results for CCS(=O)(=O)c1ccc2c(c1)NC(=O)C(CCCl)O2 (configuration not stated) ?
VHR inh abs: 32; SARS 3CLpro inh: 0; CCHF vOTU inh: -13; GDH-TPI counter-1: -3; FBA Mtb inh: 78*; RecA intein inh: 0; Mtb FBA inh conf: 140*; GDH-TPI counter-2: 112*

What do the screens show for `COc1ccc(S(=O)(=O)NCc2ccc(C(=O)NCCCN3CC(C)CC(C)C3)cc2)cc1` (configuration not stated)?
VHR inh abs: -2; SARS 3CLpro inh: 1; CCHF vOTU inh: -9; GDH-TPI counter-1: 3; FBA Mtb inh: -1; RecA intein inh: -5

Results for Cc1c(C=O)c2ccccn2c1C(=O)c1ccccc1 ?
VHR inh abs: 39; SARS 3CLpro inh: 6; CCHF vOTU inh: 14; GDH-TPI counter-1: 7; FBA Mtb inh: -3; RecA intein inh: 2

How did CC(OC(=O)Cn1nnc2ccccc21)C(=O)NC1CCCC1 (configuration not stated) do in these assays?
VHR inh abs: 21; SARS 3CLpro inh: 1; CCHF vOTU inh: 1; GDH-TPI counter-1: 4; FBA Mtb inh: 0; RecA intein inh: -3

How did COc1ccc(C(=O)/C=C/Nc2ccc([N+](=O)[O-])cc2C)cc1OC do in these assays?
VHR inh abs: -2; SARS 3CLpro inh: -2; CCHF vOTU inh: -9; GDH-TPI counter-1: 13; FBA Mtb inh: 88*; RecA intein inh: -11; Mtb FBA inh conf: 83*; GDH-TPI counter-2: 75*

How did C[C@H]1Cn2nncc2Cn2c3ccccc3c(=O)n21 do in these assays?
CCHF vOTU inh: -19

How did Cc1ccc2nc3c(cc(C(=O)NCc4ccco4)c(=N)n3C3CCCC3)c(=O)n2c1 do in these assays?
VHR inh abs: 12; SARS 3CLpro inh: -2; CCHF vOTU inh: -102; GDH-TPI counter-1: -1; FBA Mtb inh: 39*; Mtb FBA inh conf: 92*; GDH-TPI counter-2: 76*

What do the screens show for `CCCC(=O)Nc1nnc(-c2ccc3c(c2)OCO3)s1`?
VHR inh abs: -3; SARS 3CLpro inh: 5; CCHF vOTU inh: -19; GDH-TPI counter-1: 6; FBA Mtb inh: 38*; RecA intein inh: 0; Mtb FBA inh conf: 115*; GDH-TPI counter-2: 103*

How did COc1cccc(COC(=O)CCNC(=O)c2ccc(Cl)cc2)c1OC do in these assays?
CCHF vOTU inh: -6; GDH-TPI counter-1: -1; FBA Mtb inh: -2; RecA intein inh: 1

Results for CC1CCC(C(C)C)C(OC(=O)Cn2c(COc3ccccc3)[n+](C)c3ccccc32)C1 (configuration not stated) ?
VHR inh abs: 2; SARS 3CLpro inh: 6; CCHF vOTU inh: 29; GDH-TPI counter-1: 4; FBA Mtb inh: 7; RecA intein inh: 15

Results for CN(C)CCNC(=O)c1cc2c(s1)-c1ccc(Cl)cc1SC2 ?
VHR inh abs: -20; SARS 3CLpro inh: 2; CCHF vOTU inh: -98; GDH-TPI counter-1: 6; FBA Mtb inh: 34*; RecA intein inh: 1; Mtb FBA inh conf: 106*; GDH-TPI counter-2: 90*

Results for CCc1nc(N2CCN(C(C)=O)CC2)c(C#N)c2c1COC(C)(C)C2 ?
VHR inh abs: -4; SARS 3CLpro inh: -2; CCHF vOTU inh: -26; GDH-TPI counter-1: 1; FBA Mtb inh: 36*; RecA intein inh: -1; Mtb FBA inh conf: 3; GDH-TPI counter-2: -1

How did c1ccc2[nH]c(CN3CCOCC3)nc2c1 do in these assays?
VHR inh abs: 31; SARS 3CLpro inh: -2; CCHF vOTU inh: -8; GDH-TPI counter-1: 11; FBA Mtb inh: 2; RecA intein inh: -5

How did COc1cc2[nH]c(C(=O)NCC3CCCO3)cc2c(OC)c1OC (configuration not stated) do in these assays?
VHR inh abs: 10; SARS 3CLpro inh: -4; CCHF vOTU inh: -17; GDH-TPI counter-1: 3; FBA Mtb inh: 32*; RecA intein inh: -4; Mtb FBA inh conf: active; GDH-TPI counter-2: active

How did COc1cc2[nH]c(-c3ccc(C)cc3)cc(=O)c2cc1OC do in these assays?
VHR inh abs: 11; SARS 3CLpro inh: -2; CCHF vOTU inh: -22; GDH-TPI counter-1: 25; FBA Mtb inh: 58*; RecA intein inh: 1; Mtb FBA inh conf: active; GDH-TPI counter-2: active

How did N#CCc1nc2ccccc2c(=O)[nH]1 do in these assays?
VHR inh abs: 21; SARS 3CLpro inh: -2; CCHF vOTU inh: -4; GDH-TPI counter-1: 12; FBA Mtb inh: 2; RecA intein inh: -2

What do the screens show for `COc1ccc(-c2ccc(C(=O)C3CC3)cc2)cc1`?
VHR inh abs: 31; SARS 3CLpro inh: 2; CCHF vOTU inh: -11; GDH-TPI counter-1: 3; FBA Mtb inh: 60*; RecA intein inh: -2; Mtb FBA inh conf: 52*; GDH-TPI counter-2: 44*

Results for COCCCNC(=O)CCc1c(C)nc2c(c(C)nn2-c2ccccc2)c1C ?
VHR inh abs: 23; SARS 3CLpro inh: 5; CCHF vOTU inh: -19; GDH-TPI counter-1: 4; FBA Mtb inh: 41*; RecA intein inh: -1; Mtb FBA inh conf: 52*; GDH-TPI counter-2: 44*

Results for Cc1ccc(-c2cc(C(=O)NCCCN3CCOCC3)c3ccccc3n2)cc1 ?
CCHF vOTU inh: -46; GDH-TPI counter-1: 13; FBA Mtb inh: 50*; RecA intein inh: -11; Mtb FBA inh conf: 7; GDH-TPI counter-2: -5
